Rows were chosen to be rich in hits. Some 7.3% of all compounds tested hit in one or more screens of this group.
ELG1 genotox: genotoxicity induction in ELG1-luciferase HEK293T cells. HEK293T ELG1-luciferase reporter, luminescence, 16 h. Potency, µM (doses to about 46 µM), usual class: activators. actives 1.3% (n = 330,000). AID 504466; note: nearly all actives have a fitted effect of over 60% in size
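HEK293T cells expressing luciferase-tagged ELG1 were treated with compound or DMSO for 16 hr at 37°C. Luciferase activity was then read after 30 min with ONE-Glo at room temperature; rising signal flags genetic stress.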
SMN2 splice up: SMN2 splice variant enhancement. HEK293 SMN2-luciferase splicing reporter, luminescence, 30-36 h. Potency, µM (top dose mostly 46.1 µM), actives largely listed as activators. actives 2.8% (n = 210,000). AID 1458; note: nearly all actives have a fitted effect of over 55% in size
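qHTS luciferase splicing reporter: luminescence rises when SMN2 exon 7 is included in transfected HEK293 cells. Compound exposure lasted 30-36 h at 37C, with 4.5 mM final sodium butyrate as control, followed by a ONE-Glo read.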
p53 reactivator: restores transcriptional activity of mutant p53 | Potency, µM (highest dose often 92.2 µM), hits mostly activators | AID 504706 | H1299 p53-A138V BP100-luciferase reporter, luminescence, 24 h | actives 0.063% (n = 320,000); note: nearly all actives have a fitted effect of over 45% in size
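p53-null H1299 cells stably carrying temperature-sensitive p53-A138V and a BP100-luciferase reporter were pinned with compounds (4-point, 1:5 series) and held 24 hrs at 37 deg C. Luminescence was read 10 min after detection reagent.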
Rab9 promoter act: activators of Rab9 promoter; Huh7 Rab9 promoter-luciferase reporter, luminescence, 24 h; Potency, µM (top dose mostly 9.22 µM), most hits filed as activators; actives 2.8% (n = 320,000); AID 485297; note: nearly all actives have a fitted effect of over 60% in size
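Stable Rab9-luc Huh7, 1500 cells/well, 2 h settle; cmpd in DMSO, 24 h, 37 °C/5% CO2; luciferase reagent 10 min RT; luminescence.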
NPC1 prom act: activates the NPC1 promoter; actives 2.4% (n = 320,000); Potency, µM (highest dose often 9.22 µM), most hits filed as activators; Huh7 NPC1 promoter luciferase reporter, 24 h; note: nearly all actives have a fitted effect of over 60% in size
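Huh7 reporter cells (NPC1 promoter driving luciferase) are dosed with compound for 24 h at 37 °C, 5% CO2; luciferase detection reagent is then added and luminescence measured after 10 min at ambient temperature.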
FLuc counter: inhibits or activates purified firefly luciferase, miR-21 counter-screen; P08659; purified FLuc, Km substrates, luminescence inhibition; Potency, µM (doses to about 57.5 µM), hits mostly inhibitors; actives 6.9% (n = 360,000); note: nearly all actives have a fitted effect of over 55% in size
Target sequence (P08659 whole entry, looked up): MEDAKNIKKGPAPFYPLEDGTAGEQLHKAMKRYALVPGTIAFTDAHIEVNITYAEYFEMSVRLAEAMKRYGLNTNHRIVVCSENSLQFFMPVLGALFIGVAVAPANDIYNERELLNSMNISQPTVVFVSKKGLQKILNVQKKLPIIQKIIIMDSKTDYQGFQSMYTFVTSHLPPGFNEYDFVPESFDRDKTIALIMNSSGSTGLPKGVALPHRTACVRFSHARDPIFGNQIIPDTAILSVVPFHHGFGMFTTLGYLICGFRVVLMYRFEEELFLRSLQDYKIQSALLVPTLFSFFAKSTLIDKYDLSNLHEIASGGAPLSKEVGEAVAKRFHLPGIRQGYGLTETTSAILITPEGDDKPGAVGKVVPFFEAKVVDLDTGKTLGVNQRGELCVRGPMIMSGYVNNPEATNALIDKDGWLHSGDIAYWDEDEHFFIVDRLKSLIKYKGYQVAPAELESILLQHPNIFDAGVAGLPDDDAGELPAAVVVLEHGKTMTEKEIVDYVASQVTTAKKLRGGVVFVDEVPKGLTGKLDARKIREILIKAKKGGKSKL
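Biochemical qHTS of compounds, final roughly 60 µM downward over six points, against 10 nM purified firefly luciferase using Km concentrations of substrates (10 uM D-luciferin, 10 uM ATP) in Tris acetate pH 7.5 buffer; luminescence output.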
Of the large screens only hits and unclear results are named; the others gave an inactive call. Calls come from the whole dose curve; as a rule, active = well fitted curve in the direction sought with a large enough effect; inconclusive = small, poorly fitted or top-dose-only effect, or another doubt; inactive = no such curve, though single readings can be large; an effect the other way counts as inactive or inconclusive.

CSC(N)=NCCC[C@H](N)C(=O)O	none (no result: ELG1 genotox, p53 reactivator, FLuc counter)
O=S(=O)(Nc1cccc(-c2ccc(N3CCOCC3)nn2)c1)c1ccc(F)cc1F	FLuc counter 7.57µM (no result: ELG1 genotox, SMN2 splice up, p53 reactivator, Rab9 promoter act, NPC1 prom act)
Cc1ccc(-n2cc(CNCC3CC(=O)N(C4CC4)C3)c(-c3cccc(C)c3)n2)cc1 (stereo unspecified)	FLuc counter 21.3µM (no result: SMN2 splice up)
COC(=O)c1ccc2nc(NC(=O)CSCC(=O)OCC(=O)c3ccccc3)sc2c1	p53 reactivator inconclusive, FLuc counter 17µM
COc1ccccc1/C=N/NC(=O)c1ccccc1Cl	FLuc counter inconclusive
CC(NC(=O)C(C)N1CCN(Cc2ccccc2)CC1)c1ccc(F)cc1 (stereo unspecified)	Rab9 promoter act inconclusive (no result: SMN2 splice up)
O=C(CCCN1C(=O)c2cccc3cccc(c23)C1=O)NC1CCS(=O)(=O)C1 (stereo unspecified)	FLuc counter 4.78µM (no result: SMN2 splice up)
CC(=O)c1sc(-c2ccccn2)nc1C	none (no result: SMN2 splice up)
COc1ccc(C(=O)Nc2cc(S(=O)(=O)c3ccc(Cl)cc3)c(O)c(C)c2C)cc1	FLuc counter 8.49µM (no result: ELG1 genotox, p53 reactivator, Rab9 promoter act, NPC1 prom act)
CCOC(=O)N/N=C/c1ccccc1OCc1ccc(Cl)cc1	p53 reactivator inconclusive, FLuc counter 15.1µM
O=C(NNC(=S)NC1CCCCC1)c1ccc2c(c1)OCO2	SMN2 splice up 5.62µM, p53 reactivator inconclusive, Rab9 promoter act 1µM, NPC1 prom act inconclusive, FLuc counter inconclusive
Cc1cc(C)cc(Nc2ncnc3c2nc2n3CCCC2)c1	none (no result: ELG1 genotox, SMN2 splice up, p53 reactivator, Rab9 promoter act, NPC1 prom act)
CCOc1ccc(C(=O)Nc2cc(C)ccn2)cc1	SMN2 splice up inconclusive, Rab9 promoter act 0.32µM, NPC1 prom act 0.71µM, FLuc counter 1.3µM
COc1ccc(-c2cc(C(=O)OCC(=O)Nc3cc(C)on3)c3ccccc3n2)cc1OC	FLuc counter inconclusive
Cc1ccc(C(=O)Nc2ccc(C(=O)O)cc2NC(=O)c2ccc(C)cc2)cc1	ELG1 genotox inconclusive, NPC1 prom act inconclusive, FLuc counter 21µM (no result: SMN2 splice up)
COC(=O)c1ccccc1NC(=O)c1ncoc1-c1ccco1	none (no result: ELG1 genotox, SMN2 splice up, p53 reactivator, Rab9 promoter act, NPC1 prom act)
COCCNC(=O)c1nn(-c2ccc(Cl)cc2)nc1CO	FLuc counter inconclusive (no result: ELG1 genotox, p53 reactivator, Rab9 promoter act, NPC1 prom act)
O=c1[nH]cnc(O)c1C(c1ccc(Br)cc1)c1c(O)nc[nH]c1=O	none (no result: SMN2 splice up)
Cc1c(NC(=O)c2ccc(Cl)cc2)cc(C(C)C)c(O)c1S(=O)(=O)c1ccccc1	SMN2 splice up 15.8µM, FLuc counter inconclusive (no result: ELG1 genotox, p53 reactivator, Rab9 promoter act, NPC1 prom act)
Cc1ccc(Cn2c(C)c(CNCc3ccccc3F)c(C(=O)O)c2C)cc1	none (no result: ELG1 genotox, p53 reactivator, Rab9 promoter act, NPC1 prom act)
O=C(OCc1cnc(Cl)s1)c1cccc(Cl)c1	none (no result: SMN2 splice up)
CC(C)(C)C1CCC(=NNc2nc3ccccc3[nH]2)CC1 (stereo unspecified)	FLuc counter 13µM
CCc1ccc(CNC(=O)CCCN2C(=O)CCn3nc(-c4cccn4C)cc32)cc1	none (no result: ELG1 genotox, SMN2 splice up, p53 reactivator, Rab9 promoter act, NPC1 prom act)
Cc1c(NC(=O)c2ccccc2)cc(C(C)C)c(O)c1S(=O)(=O)c1ccc(Cl)cc1	none (no result: ELG1 genotox, SMN2 splice up, p53 reactivator, Rab9 promoter act, NPC1 prom act)
O=C(c1cnn(C(=O)c2ccc(O)cc2)c1)c1ccccc1O	FLuc counter 3.79µM
O=C(N/N=C/c1ccc(-c2ccc(S(=O)(=O)Nc3ncccn3)cc2)o1)c1cc2ccccc2cc1O	SMN2 splice up inconclusive, FLuc counter 21.3µM
Cc1cc(C)cc(-n2ccn(CC(=O)Nc3ccccc3C(F)(F)F)c(=O)c2=O)c1	none (no result: ELG1 genotox, SMN2 splice up, p53 reactivator, Rab9 promoter act, NPC1 prom act)
NC(=O)NC(N)=O	none (no result: ELG1 genotox, p53 reactivator, Rab9 promoter act, NPC1 prom act, FLuc counter)
C/C(CC(=O)Nc1cc(C)ccn1)=N\NC(=O)COc1cccc(C)c1	FLuc counter 13µM
Cc1ccc(OCC(=O)Nc2ccc(C)c(F)c2)c([N+](=O)[O-])n1	ELG1 genotox inconclusive, p53 reactivator inconclusive, Rab9 promoter act 2µM, NPC1 prom act 2.24µM, FLuc counter 9.53µM (no result: SMN2 splice up)
c1cc2c3c(cccc3c1)C(N1CCCCCC1)=N2	none
COc1ccc(OC)c(NC(=O)Nc2ccc3c(c2)OCO3)c1	FLuc counter 27µM (no result: SMN2 splice up)
COc1cccc(NC(=O)Nc2ccc3c(c2)OCO3)c1	ELG1 genotox inconclusive, p53 reactivator inconclusive, Rab9 promoter act 1.4µM, NPC1 prom act 2µM, FLuc counter 7.6µM (no result: SMN2 splice up)
COc1ccccc1OCCSc1nc2ccccc2n1CC(N)=O	FLuc counter 15.1µM (no result: SMN2 splice up)
Nc1ccc(-c2ccc(C(=O)O)s2)cn1	FLuc counter 19µM
O=C(Nc1cccc(-c2cn3cccnc3n2)c1)c1cccs1	FLuc counter inconclusive
O=C(Nc1ccc(C(=O)N2CCN(c3ccc(F)cc3)CC2)cc1)c1nsc2ccccc12	FLuc counter 7.6µM (no result: ELG1 genotox, SMN2 splice up, p53 reactivator, Rab9 promoter act, NPC1 prom act)
Cc1ccc2nc(NC(=O)COc3ccc(F)cc3)sc2c1	none (no result: ELG1 genotox, SMN2 splice up, p53 reactivator, Rab9 promoter act, NPC1 prom act)
O=C(Nc1nc2ccccc2s1)NC1CCCCC1	ELG1 genotox inconclusive, Rab9 promoter act 0.631µM, NPC1 prom act 1.41µM, FLuc counter 1.9µM (no result: SMN2 splice up)
CCOc1ccccc1CNCc1cccn1-c1nnc(N2CCN(c3ccccc3)CC2)s1	none (no result: ELG1 genotox, SMN2 splice up, p53 reactivator, Rab9 promoter act, NPC1 prom act)
CC1(C)Cc2c(sc(NC(=O)Nc3ccccc3)c2C(N)=O)CO1	ELG1 genotox inconclusive, Rab9 promoter act 1.26µM, NPC1 prom act 4.47µM, FLuc counter 12µM (no result: SMN2 splice up, p53 reactivator)
Cc1cc(Nc2ccccc2)nc2cc(O)ccc12	p53 reactivator inconclusive, FLuc counter 17µM
Cc1nnc2sc(SCc3ccccc3)nn2c1=O	none
N#C/C(=N\Nc1ccc(Cl)cc1)C(=O)c1ccccc1	p53 reactivator inconclusive, FLuc counter inconclusive
COCCNC(=O)c1cc(-c2ccccc2OC)on1	ELG1 genotox inconclusive, p53 reactivator inconclusive, Rab9 promoter act inconclusive, FLuc counter 21.3µM
CN1CCN(Cc2ccc(OCc3ccccc3)cc2)CC1	ELG1 genotox inconclusive, p53 reactivator inconclusive, Rab9 promoter act inconclusive, NPC1 prom act inconclusive, FLuc counter 13µM
CC1CCN(S(=O)(=O)c2ccc3c(c2)N(CC(=O)NC(C)c2ccccc2)C(=O)CS3)CC1 (stereo unspecified)	none (no result: ELG1 genotox, p53 reactivator, Rab9 promoter act, NPC1 prom act)

Assay outcomes from PubChem BioAssay.
